HT1080 IDH1KD tx = HT-1080 IDH1 knockdown cell toxicity (counter line); actives 2% (n = 360,000); AID 686971; Potency, µM (top dose mostly 46.1 µM), inactives show at the top dose activity, negative = toxicity, most hits filed as cytotoxic; HT-1080 IDH1 knockdown viability, ATP luminescence, 48 h;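 also: 0% = DMSO wells and -100% = cell-free medium wells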
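Luminescent ATP read-out (CellTiter-Glo, 10 min at room temperature) after 48 h compound exposure at 37 °C gave viability of IDH1-knockdown HT-1080 cells. Activity was normalised to DMSO and cell-free wells, then fitted as concentration-response curves.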
TDP1 cell CPT = DT40-hTDP1 cell growth loss with CPT. chicken DT40 Tdp1-/-;hTDP1 cells + 20 nM CPT, ATP luminescence, 48 h. Potency, µM (series often up to 46.2 µM), inactives show top-dose activity change, negative = growth inhibition, hits mostly inhibitors. actives 12% (n = 420,000). AID 686979; also: % is scaled to controls: 0 for no effect and ±100 for the full control effect; nearly all actives have a fitted effect of over 55% in size
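Chicken DT40 Tdp1-/- cells stably complemented with human TDP1 were seeded at 400 cells/well in medium containing 20 nM camptothecin, exposed to pin-transferred compounds, and grown at 37 °C for at least 48 hr. Viability was read as ATP luminescence.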
TGFb SMAD3 inh = TGF-b pathway inhibition | HepG2 CAGA-GFP TGF-b/SMAD3 reporter, GFP fluorescence, 18 h; TGF-beta stimulated, 500 pg/mL final | actives 1.2% (n = 410,000) | AID 588855 | Potency, µM (series often up to 46.1 µM), inactives show at the highest dose activity, negative = inhibition, actives largely listed as inhibitors; also: % is scaled to controls: 0 for no effect and ±100 for the full control effect; nearly all actives have a fitted effect of over 65% in size
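Inhibition of TGF-beta-driven CAGA-GFP reporter expression in HEPG2 cells is measured by cellular GFP fluorescence after 18 h stimulation with 500 pg/mL recombinant TGF-beta in 1% FBS medium at 37 degrees C.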
TDP1 cell noCPT = qHTS for Inhibitors of human tyrosyl-DNA phosphodiesterase 1 (TDP1): qHTS in cells in absence of CPT; Potency, µM (doses to about 46.2 µM), without a hit: at the highest dose activity change, negative = growth inhibition, hits mostly inhibitors; actives 15% (n = 420,000); DT40 Tdp1-/- hTDP1 cells, no CPT, ATP luminescence, 48 h; also: % is scaled to controls: 0 for no effect and ±100 for the full control effect; nearly all actives have a fitted effect of over 55% in size
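Cells were dispensed at 400 per well, compounds added by pin tool, plates incubated ≥48 hr at 37 °C, then CellTiter-Glo added for 30 min at room temperature before luminescence reading. Line: DT40 Tdp1-/- complemented with hTDP1; camptothecin omitted.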
HT1080NT lethal = kills 2HG-producing HT-1080-NT fibrosarcoma cells | HT-1080-NT fibrosarcoma viability, CellTiter-Glo ATP luminescence, 48 h | Potency, µM (top dose mostly 46.1 µM), inactives show at the highest dose activity, negative = less viability, usual class: cytotoxic | actives 1.6% (n = 360,000);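 also: NT is the 2HG producing partner of a matched IDH1 knockdown line; 0% = DMSO-treated cells and -100% = media-only wells without cells; nearly all actives have a fitted effect of over 55% in size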
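HT-1080-NT fibrosarcoma cells (2HG-overproducing), 750 cells/well in RPMI with 5% FBS, dosed after 2 h and incubated 48 h at 37C. CellTiter-Glo luminescence normalized to DMSO and no-cell wells; concentration-response curves fitted and classed.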
HepG2 viability = kills HepG2 cells in TGF-b inhibitor counter-screen | Potency, µM (top dose mostly 46.1 µM), inactives show at the top dose activity change, negative = cytotoxicity, actives largely listed as cytotoxic | actives 0.76% (n = 410,000) | HepG2 CAGA-GFP viability, ATP luminescence, 18 h
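HepG2 CAGA-GFP cells (1000/well, DMEM with 1% FBS) received compound, then TGF-beta at 500 pg/mL final, and were incubated 18 hours at 37 degrees C. Viability was read by CellTiter-Glo luminescence. Media-only wells were set as complete cell-killing and DMSO as no toxicity.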
An asterisk follows results filed as active; ? = inconclusive; . = not tested or not shown; [ ] = another dose, or the depositor's remark. This is a sample that favours compounds with a hit; in the whole collection about 17% have one here. Calls follow the shape of the dose curve; as a rule, active = well fitted curve in the direction sought with a large enough effect; inconclusive = small, poorly fitted or top-dose-only effect, or another doubt; inactive = no such curve, though single readings can be large; an effect the other way counts as inactive or inconclusive. Potency is read from the fitted curve at half-maximal effect.

SMILES	HT1080 IDH1KD tx	TDP1 cell CPT	TGFb SMAD3 inh	TDP1 cell noCPT	HT1080NT lethal	HepG2 viability
CC(C)(C)c1ccc(OCC(=O)N/N=C/c2cc(Br)ccc2OC(=O)c2ccco2)cc1	7%	4.6µM*	1%	4.1µM*	8%	-5%
Cc1cc(C)n2nc(SCc3cccc(S(=O)(=O)N(C)C)c3)nc2n1	1%	?	-22%	15µM*	3%	-29%
Cc1cc(SCC(=O)NCC(c2cccs2)N2CCOCC2)c(C)cc1Br (centres undefined)	-5%	?	-36%	18µM*	-10%	-2%
Cc1ccc(-n2nc3c(N4CCC(C(=O)NCc5ccc(C)o5)CC4)nnc(C)c3c2C)cc1	18µM*	23µM*	?	?	21µM*	-27%
COc1ccccc1-c1sc2ccccc2c1-c1ccc2c(c1)OCO2	-5%	23µM*	-37%	?	-21%	-32%
CC(=O)NC(=S)Nc1ccc(N2CCOCC2)c(S(=O)(=O)Nc2cc(Cl)ccc2Cl)c1	4%	-2%	-18%	0%	8%	-16%
COc1ccc2c(c1)C(=O)N1[C@H]3c4cc(C)ccc4OC[C@@H]3[C@H](c3ccccc3)[C@]1(C)C(=O)N2	?	7.3µM*	-3%	10µM*	?	-7%
O=C(Nc1nc(-c2cccc3ccccc23)cs1)c1cnccn1	-15%	-20%	-23%	?	4%	-28%
CCCCOc1ccc(CNC(=O)C2CCCN(c3nnc(-n4c(C)ccc4C)s3)C2)cc1 (centres undefined)	.	?	?	?	.	-11%
Cc1nc(N2C(=O)c3oc4ccccc4c(=O)c3C2c2ccccc2F)sc1C (centres undefined)	.	2%	5%	-5%	.	4%
CC(=O)OC1CCC2C3CCC4=CC(=O)CCC4(C)C3CCC2(C)[C@]1(C)O (some centres undefined)	.	.	-12%	.	.	-8%
Cc1cc(C(=O)N2CCCC(N3CCN(c4cccc(C(F)(F)F)c4)CC3)C2)c(C)o1 (centres undefined)	-14%	16µM*	?	12µM*	-27%	-24%
COc1ccc(NC(=O)CNC(=O)Cn2c(C)cc3ccccc3c2=O)cc1OC	0%	13µM*	2%	21µM*	-9%	-12%
COC(=O)c1cccc(NC(=O)CSc2nnc(C)n2Cc2ccccc2)c1	0%	-2%	-4%	-9%	10%	0%
Cc1ccc(NC(=O)Cn2nc(C)c3nn(-c4ccc(Cl)cc4)c(C)c3c2=O)cc1F	.	?	-31%	16µM*	.	-20%
Cc1ccc2oc(C(=O)Nc3sc4c(c3C(=O)NCc3cccnc3)CCCC4)cc(=O)c2c1	.	-17%	-40%	?	.	3%
CC1=C(C(=O)N2CCOCC2)CC(CC(=O)NCCc2ccccn2)C(=O)N1CCCN1CCCC1=O (centres undefined)	27%	-8%	.	-25%	15%	.
CCN1/C(=C/C=C/c2oc3ccc(-c4ccccc4)cc3[n+]2CC)Oc2ccc(-c3ccccc3)cc21	0.92µM*	0.0073µM*	103%	0.073µM*	2.6µM*	-111%
COc1cccc(N2CCN(c3nc4ccc(C(=O)c5ccccc5)cc4n4c(C)nnc34)CC2)c1	.	?	-21%	16µM*	.	-25%
CCCCN1C(C(=O)Nc2ncccn2)=C(O)c2ccccc2S1(=O)=O	14%	4%	8%	-14%	8%	-21%
O=C1CC(c2ccccc2)=C(c2ccccc2)C1c1ccccc1 (centres undefined)	4%	29µM*	-16%	?	-4%	-9%
COc1ccc(-n2c(/C=C/c3ccccc3F)nc3cc(OC)c(OC)cc3c2=O)cc1Cl	.	15µM*	7%	18µM*	.	-19%
C=C(C)c1cccc(C(C)(C)NC(=O)N2CCC(C)CC2)c1	6%	18µM*	-4%	?	-1%	-2%
S=C(Nc1ccccc1Oc1ccccc1)NC1CCCC1	-2%	?	-26%	18µM*	2%	-37%
CCOc1c2ccc(C(=O)NCc3ccc(C)cc3)cc2nn1CC	16%	9%	4%	4%	4%	14%
SMILES	HT1080 IDH1KD tx	TDP1 cell CPT	TGFb SMAD3 inh	TDP1 cell noCPT	HT1080NT lethal	HepG2 viability
Cc1ccc2oc(=O)c3cc(C(=O)NCCCN4CCCCCC4)sc3c2c1	9%	?	-5%	?	-23%	-10%
COc1ccc(C(=O)Nc2cc(C)nn2-c2ccc(C)cc2)cc1	-12%	?	-13%	-24%	-8%	-1%
O=C1CCc2ccc(OCCCCN3CCN(c4cccc(Cl)c4Cl)CC3)cc2N1	3%	16µM*	1%	15µM*	25%	-13%
COC(=O)c1ccc(NS(=O)(=O)c2ccc(-c3cc(C)no3)s2)cc1	-20%	?	-8%	?	-5%	17%
Cc1cccc(NC(=O)Cn2c(=O)oc3ccccc32)c1C	2%	?	30%	?	-4%	13%
O=C(/C=C/[C@H]1O[C@@H](n2ccc(=O)[nH]c2=O)[C@H](O)[C@@H]1O)NCc1cccs1	23%	4%	-27%	7%	21%	3%
Cc1cc(NC(=O)c2ccc(-c3ccccc3F)o2)no1	16%	?	3%	18µM*	16%	-5%
CCNc1ccc(-c2nc(-c3ccncc3)no2)cc1[N+](=O)[O-]	.	?	111%	-14%	.	-1%
NC(Cc1ccc(C(F)(F)F)cc1)c1csc(NC(=O)Nc2ccccc2Cl)n1 (centres undefined)	?	?	?	21µM*	15µM*	-98%
CCOC(=O)C1CCN(CC(=O)c2c(C)n(C)c3ccc(OC)cc23)CC1	-6%	-2%	16%	0%	0%	-16%
CCCCC[C@@H](C)N1C[C@@H](COCc2ccccc2)Oc2cc(N3CC[C@H](O)C3)ccc2S1(=O)=O	?	?	.	16µM*	?	.
CC1CN(CC(=O)N2CCN(Cc3nccn3C)CC2)Cc2cc(Cl)ccc2O1 (centres undefined)	.	5%[9.04 µM]	.	-3%	.	.
c1ccc(-c2nc(N3CCCCC3)nc3ccccc23)cc1	-12%	-23%	?	10%	-8%	-32%

Bioassay records from PubChem.
